Laboratory results reported in PubChem BioAssay AID588477 (NMMLSC, 2011).
Activity calls are given as the source filed them.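 How the source made its calls: active means valid curve fit with half-effect dose at most 10 µM and total binding change across doses of 30 points or more; inactive means the rest.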

Test system: Ras wt
Assay: small GTPase nucleotide-binding inhibition, multiplex panel – biochemical, round 1 SAR, Mg buffer, multiplex flow cytometry, selectivity assay for Cdc42 probe extension project, SAR follow-up (AID 588477)
Conditions: GST-GTPase beads, Bodipy-GTP binding; series mostly up to 100 µM

outcome, inactive:
COc1ccc(C2CC(c3ccccc3)=NN2c2ccc(S(N)(=O)=O)cc2)cc1 (stereo not drawn)
NS(=O)(=O)c1ccc(N2N=C(c3ccccc3)CC2c2ccccc2)cc1 (stereo not drawn)
O=C(C#Cc1ccccc1)c1cccc([N+](=O)[O-])c1
